Screening data deposited in PubChem BioAssay by Sanford-Burnham Center for Chemical Genomics.
In the library only some 4% were active in any assay of this set; here they are far more common.
Peg3 prom inh: inhibitors of Peg3 promoter; inhibition, % at 20 µM; 360,000 tested, 1.7% active; HeLa PEG-Prom luciferase reporter, luminescence, overnight;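 active = inhibition of at least 50% at 20 µM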
KKLEB tox: counter-screen for CF NF-kB inhibitors: cytotoxicity | KKLEB CF airway cells viability, ATPlite luminescence, overnight; hits give low values; cells stimulated with P. aeruginosa culture filtrate | activity change (cytotoxicity), % at 5 µM | 360,000 tested, 0.36% active;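 active = corrected activity change at or below -50% at 5 µM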
CF NFkB block: inhibitors of cystic fibrosis induced NF-kB | KKLEB NF-kB-GFP reporter, PAF-induced, GFP fluorescence overnight | inhibition, % at 5 µM | 360,000 tested, 0.86% active | AID 588850;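 active = at least 50% inhibition at 5 µM, scaled per plate between neutral and stimulator controls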;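 note: PAF is a Pseudomonas aeruginosa culture filtrate used as stimulus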
TWEAK-Fn14 inh: TWEAK-Fn14 signaling inhibition | TWEAK-stimulated Fn14 reporter cells, luciferase luminescence, 8 h | 360,000 tested, 2% active | inhibition, % at 10 µM | AID 1159606; in the data active = inhibition above about 50%
TROY NFkB inh: TROY signaling inhibition. Q293 LMP1-TROYcd NF-kB luciferase reporter, 4 h. AID 1347056. 360,000 tested, 0.98% active. inhibition, % at 10 µM;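 active = compounds whose plate-normalised and pattern-corrected inhibition of the luciferase reporter signal at the single screening dose is 50% or more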
HIF-2a inh: HIF-2a inhibition. 360,000 tested, 0.72% active. 786-0 RCC cells HIF-2a reporter, luciferase luminescence, overnight. AID 624352. inhibition, % at 18.8 µM;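 active = inhibition of the luminescence signal of 40% or more relative to plate controls, in a single-dose primary screen at 18.75 µM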
Of the large screens only hits and unclear results are named; the others gave an inactive call.

CCS(=O)(=O)c1ccc(O)c(NC(=O)c2cc(-c3ccccn3)nc3ccccc23)c1	none
Cc1ccc(-c2nnc(SCCC(=O)N3CCOCC3)o2)cc1	none
O=C1Nc2cc(C(=O)NCCCN3CCOCC3)ccc2S/C1=C/c1cccc(Cl)c1	Peg3 prom inh 107
COc1ccc(-c2sc3cc(OC)ccc3c2-c2ccc(OCCN3CCCCC3)cc2)cc1	none (no result: Peg3 prom inh, KKLEB tox, CF NFkB block)
COc1ccccc1NS(=O)(=O)c1cc(-c2cnc(C3CC3)o2)ccc1C	Peg3 prom inh 52
Nc1ncnc2oc(-c3ccco3)c(-c3ccco3)c12	CF NFkB block 53, TWEAK-Fn14 inh 76
CCCCCCN(C(=O)CCl)c1ccccc1	KKLEB tox -68, CF NFkB block 85
CC12CCC(O)CC1=CCC1C2CCC2(C)c3[nH]ncc3CC12 (configuration not stated)	TROY NFkB inh 51
Cc1nc2oc3ccccc3c(=O)c2cc1C(=O)O	none
CCN1CCN(S(=O)(=O)c2ccc(Cl)c(C(=O)NCc3ccco3)c2)CC1	none
Cc1ccc2c(c1)COc1c3ccc(C(=O)N[C@@H](CO)C(C)C)cc3nn1-2	none
COc1ccc(/C=N/N2C(=O)CSC2=S)cc1	none
CCN(C(=O)CSc1nnc(-c2ccccc2Br)o1)C1CCS(=O)(=O)C1 (configuration not stated)	none
NC(=S)N/N=C/c1coc2c(ccc3ccccc32)c1=O	TWEAK-Fn14 inh 51.1
COc1cc(/C=C2/C(=O)ON=C2c2ccccc2)ccc1O	HIF-2a inh 53
O=C(O)c1cccc2cccc(-c3c4ccc(=O)c(O)c-4oc4c(O)c(O)ccc34)c12	TWEAK-Fn14 inh 81.6
Cc1ccc(-n2nnc(-c3nccs3)n2)cc1	KKLEB tox -52, TWEAK-Fn14 inh 94, TROY NFkB inh 66, HIF-2a inh 51
CN(C#N)c1nc(Cl)nc(Nc2cccc(Cl)c2)n1	Peg3 prom inh 99
Cc1ccc(-n2c(-c3cnccn3)n[nH]c2=S)c(Br)c1	none
CCN(C(=O)COC(=O)c1ccc2c(c1)OCO2)c1ccccc1	none
Cc1cccc(OCc2nc(-c3ccccn3)n[nH]2)c1	TROY NFkB inh 61.1
Cc1ccnc(NC(=O)c2oc3ccccc3c2C)c1	TWEAK-Fn14 inh 50.7
N=c1c[n+](N2CCOCC2)[n-]o1	TWEAK-Fn14 inh 72
CCOC(=O)N1CCC(NC(=O)c2ccc3c(c2)N(C)C(=O)/C(=C/c2cccc(OC)c2)S3)CC1	TWEAK-Fn14 inh 75, TROY NFkB inh 61
Cc1csc(NC(=O)CN2C(=O)C3CC=CCC3C2=O)n1 (configuration not stated)	TWEAK-Fn14 inh 73.4 (no result: TROY NFkB inh)
COc1ccc(-c2c(C)nn3c(N)c(C#N)cnc23)cc1OC	TWEAK-Fn14 inh 50.4
CCOC(=O)c1c(N2C(=O)Nc3cc(Cl)c(Cl)cc3N2O)sc2c1CCCCC2	TROY NFkB inh 53
Cc1ncc([N+](=O)[O-])n1Cc1cccc(F)c1	TWEAK-Fn14 inh 70
COc1cc(NCc2ccccc2O)c2ncccc2c1	none
CCOC(=O)c1ccc(S(=O)(=O)Nc2ccc(N3CCOCC3)cc2)cc1	none
Nc1cccc(-c2cn(-c3cc4cc(C#CC5(O)CCCCC5)ccc4oc3=O)nn2)c1	none
N/C(=N\OC(=O)c1cc(Cl)ccc1Cl)c1ccccn1	TWEAK-Fn14 inh 74.8
O=C(CSc1nnc2n1CCCN2)c1ccc([N+](=O)[O-])cc1	none
C=CCC1Cc2c(cccc2[N+](=O)[O-])C(CC=C)N1 (configuration not stated)	none
O=C(CSCC(=O)Nc1ccccc1)N/N=C/c1c(O)ccc2ccccc12	Peg3 prom inh 52
Cc1nc(SCC(=O)Nc2c(C)n(C)n(-c3ccccc3)c2=O)c2cnn(-c3ccccc3)c2n1	none
CCOc1ccc(-c2nc(-c3cccnc3)no2)cc1	TWEAK-Fn14 inh 67.4
Cc1cccc(C)c1OCc1cc(C(=O)N2CCCCCCC2)no1	none
Cc1ccc(NC(=O)C2C3C=CC4(O3)C2C(=O)N(CCCN2CCOCC2)C4C(=O)NC2CCCCC2)cc1Cl (configuration not stated)	none
